A short description of assay [1]: resazurin metabolic signal in HepG2 cells – cell-based, resazurin fluorescence, 24 h, PK04 Diversity Set, profiling panel (AID 1172). Particulars: HepG2 viability, higher = more signal. A general note: Resazurin is reduced to fluorescent resorufin, in cell work by metabolically active cells.
Assay [2] can be described thus: budding yeast growth changes without added modifier – OD600, strain BY4716, 24 h, basal condition, primary screen (AID 1173). Particulars: S. cerevisiae BY4716 growth, OD600, 24 h; higher = more signal, called active from +8 up or from −8 down.
Assay [3] can be described thus: viability profiling in MM1S myeloma cells – cell-based, resazurin fluorescence, basal, 24 h, PK04 Diversity Set, profiling panel (AID 1174).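 Note: MM1S multiple myeloma cell line.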 The conditions noted are these: higher = more signal, called active from +8 up or from −8 down.
Assay [4] deals with Dihydroorotate dehydrogenase (quinone), mitochondrial (Plasmodium falciparum (isolate 3D7)) (UniProt Q08210). Briefly: inhibition of P. falciparum DHODH – biochemical, C-terminal His tag, absorbance 600 nm, primary screen (AID 1175).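 Note: recombinant parasite enzyme with a five histidine tag at its C terminus.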 Particulars: PfDHODH enzyme, DCIP absorbance 600 nm; higher = more signal, called active from +8 up or from −8 down.
Assay [5] is described as follows: inhibition of PAO1 biofilm formation – strain PAO1, LB-PBS medium, absorbance 600 nm, primary screen (AID 1176). The conditions noted are these: P. aeruginosa PAO1 growth/biofilm, A600, 12 h; higher = more signal.
A short description of assay [6]: growth modulation of vineyard yeast isolate – strain RM11-1a, OD600, basal, 24 h, primary screen (AID 1177).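 Note: cultures grown under basal conditions with no added stressor.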 Particulars: S. cerevisiae RM11-1a growth, OD600, 24 h; higher = more signal, called active from +8 up or from −8 down.
Assay [7] in a line: growth of efflux-deficient E. coli DRC39 – strain DRC39, OD650, 24 h, E. coli filamentation inducers, primary screen (AID 1178).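 Note: growth measured as culture turbidity by optical density at 650 nm.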 Particulars: E. coli DRC39 acrAB, higher = more signal, called active from +8 up or from −8 down.
Assay [8] can be described thus: growth of efflux-deficient E. coli DRC39 – strain DRC39, OD650, 48 h, E. coli filamentation inducers, primary screen (AID 1179).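 Note: screen aims at cell division blockers that make cells filament.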 The conditions noted are these: E. coli DRC39 delta-acrAB growth, higher = more signal, called active from +8 up or from −8 down.
Assay [9] in a line: viability profiling in RPMI8226 myeloma cells – cell-based, resazurin fluorescence, basal, 24 h, PK04 Diversity Set, profiling panel (AID 1180).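 Note: RPMI8826 multiple myeloma cell line at 5000 cells per well.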 Particulars: higher = more signal.
In assay [10] the target is E3 ubiquitin-protein ligase XIAP (Homo sapiens) (UniProt P98170). The assay can be described thus: small molecules binding XIAP protein – biophysical, small-molecule microarray, fluorescence 635 nm, primary screen (AID 1181).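 Note: score merges 667 nm emission and signal to noise over triplicate slides.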 Particulars: higher = more signal.
Assay [11] deals with XIP peptide (Xip251-270) binding. The assay can be described thus: XIP fragment 251-270 binding compounds – biochemical, small-molecule microarray, fluorescence 635/667 nm, 0.1 µg/mL protein, primary screen (AID 1182). Particulars: fluorescent protein binding, 635 nm, higher = more signal, called active from +8 up or from −8 down.
In assay [12] the test system is XIP peptide (Xip251-270). Briefly: compounds binding XIP fragment 251-270 – biochemical, small-molecule microarray, fluorescence 635/667 nm, 0.5 µg/mL protein, primary screen (AID 1183). The conditions noted are these: fluorescence 635 nm, higher = more signal.
Assay [13] in a line: blood-stage malaria parasite viability loss – strain 3D7, DAPI fluorescence, 100 nL, primary screen (AID 1184).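 Note: parasites grown inside human red blood cells in medium with human serum.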 Particulars: P. falciparum 3D7 growth, 3 d, higher = more signal.
Assay [14] has as its target Homeobox protein Hox-A13 (Mus musculus) (UniProt Q62424). Briefly: disruptors of Hoxa13 oligonucleotide interaction – biochemical, fluorescence polarization, labeled oligonucleotide, primary screen (AID 1185). The conditions noted are these: Hoxa13:DNA binding, 15 min, higher = more signal, called active from +8 up or from −8 down. (Polarisation of emitted light reports the rotation of a fluorescent probe.)

Assay [15] is described as follows: blockers of DNA damage checkpoint Chk1 activation – imaging, HeLa, hydroxyurea, phospho-Chk1 antibody, percent positive cells, primary screen (AID 1186). The conditions noted are these: hydroxyurea-induced phospho-Chk1 immunofluorescence imaging, higher = more signal.
Assay [16] in a line: blockers of DNA damage checkpoint Chk1 activation – imaging, HeLa, hydroxyurea, phospho-Chk1 nuclear intensity, primary screen (AID 1187). The conditions noted are these: hydroxyurea-induced phospho-Chk1 immunofluorescence imaging, higher = more signal.

This note sets out measurements from PubChem BioAssay.

Each structure is given as a SMILES string. The source made the active and inactive calls. Unless noted, the rule behind the calls is not given here.

Sequence of Homeobox protein Hox-A13 (Mus musculus) (Q62424 whole entry, looked up): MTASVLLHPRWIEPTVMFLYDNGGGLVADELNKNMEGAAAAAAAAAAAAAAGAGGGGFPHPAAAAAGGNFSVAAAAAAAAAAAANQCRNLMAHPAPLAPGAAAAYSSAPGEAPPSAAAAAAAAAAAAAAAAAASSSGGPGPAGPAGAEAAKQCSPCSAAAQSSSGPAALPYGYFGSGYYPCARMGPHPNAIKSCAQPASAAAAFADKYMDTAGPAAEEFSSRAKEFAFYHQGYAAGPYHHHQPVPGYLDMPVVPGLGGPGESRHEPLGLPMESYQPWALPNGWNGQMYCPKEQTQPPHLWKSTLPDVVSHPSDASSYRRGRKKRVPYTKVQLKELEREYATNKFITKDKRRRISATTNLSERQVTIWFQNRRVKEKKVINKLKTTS
Sequence of E3 ubiquitin-protein ligase XIAP (Homo sapiens) (P98170 whole entry, looked up, the tested form may be a part): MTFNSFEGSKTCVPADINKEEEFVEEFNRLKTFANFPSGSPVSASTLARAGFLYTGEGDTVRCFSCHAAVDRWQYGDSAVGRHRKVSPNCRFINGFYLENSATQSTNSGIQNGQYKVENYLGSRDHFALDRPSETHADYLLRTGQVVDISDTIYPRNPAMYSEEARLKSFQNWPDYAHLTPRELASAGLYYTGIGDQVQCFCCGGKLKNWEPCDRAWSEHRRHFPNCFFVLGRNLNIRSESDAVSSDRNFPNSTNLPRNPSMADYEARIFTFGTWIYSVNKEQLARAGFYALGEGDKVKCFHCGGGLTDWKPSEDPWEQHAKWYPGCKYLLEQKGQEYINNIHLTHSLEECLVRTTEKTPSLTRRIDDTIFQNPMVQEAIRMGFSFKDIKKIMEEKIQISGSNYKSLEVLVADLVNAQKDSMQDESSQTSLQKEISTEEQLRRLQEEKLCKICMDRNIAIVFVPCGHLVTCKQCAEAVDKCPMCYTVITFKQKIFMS
Sequence of Dihydroorotate dehydrogenase (quinone), mitochondrial (Plasmodium falciparum (isolate 3D7)) (Q08210 whole entry, looked up): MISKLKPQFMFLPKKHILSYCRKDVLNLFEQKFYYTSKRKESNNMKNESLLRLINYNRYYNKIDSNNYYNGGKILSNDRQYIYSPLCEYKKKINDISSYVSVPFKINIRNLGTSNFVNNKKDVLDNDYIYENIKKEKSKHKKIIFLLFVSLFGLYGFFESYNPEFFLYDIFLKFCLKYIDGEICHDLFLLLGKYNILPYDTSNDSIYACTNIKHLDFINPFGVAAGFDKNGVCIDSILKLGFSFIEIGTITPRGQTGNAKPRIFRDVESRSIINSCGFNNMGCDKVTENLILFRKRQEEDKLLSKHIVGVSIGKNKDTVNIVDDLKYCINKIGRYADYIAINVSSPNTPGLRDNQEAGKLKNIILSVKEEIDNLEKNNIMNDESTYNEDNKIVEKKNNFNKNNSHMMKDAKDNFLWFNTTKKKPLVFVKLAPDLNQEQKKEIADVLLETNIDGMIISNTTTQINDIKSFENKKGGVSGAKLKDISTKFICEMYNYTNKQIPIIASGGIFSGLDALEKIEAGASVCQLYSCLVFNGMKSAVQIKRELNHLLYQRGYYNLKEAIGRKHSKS

For `COC(=O)[C@@]1(Cc2ccc(OC)cc2)[C@H]2c3cc(C(=O)N4CCCC4)n(CCc4c[nH]c5ccc(OC)cc45)c3C[C@H]2CN1C(=O)c1ccccc1`, the z-score in [1] was -1.23; in assay [2], 1.26 (inactive); in [3], -3.31 (inactive); in assay [5], 1.54 (inactive); in assay [6] it was 0.708 (inactive); in assay [7], -0.456 (inactive). For the same compound, the z-score in assay [8] is -0.0765 (inactive); in [9] it was -3.35; in assay [13] it was -1.71; in assay [14] it was -2.82 (inactive); in assay [15] it was 0.513 (inactive); in assay [16] it was 0.399 (inactive). In addition, the composite z-score in assay [4] was -0.112 (inactive); in assay [10], 0.123; in assay [11], 0.203 (inactive); in [12], 0.0718.

With `CS(=O)(=O)CCOC(=O)C1=CC(CCCO)=CC(c2ccc(CN3CCCC3)cc2)N(Cc2sc3ccccc3c2Cl)C=C1C(=O)OCCS(C)(=O)=O` (centres undefined), the z-score in assay [1] was -0.518; in assay [2], -2.76 (inactive); in assay [3], -0.0646 (inactive); in [5] it was -0.259 (inactive); in assay [6] it was 0.34 (inactive); in [7] it was 0.285 (inactive). Besides, the z-score in assay [8] is 0.309 (inactive); in assay [9], -0.0127; in assay [13] it was -3.03; in assay [14], 1.07 (inactive); in [15], 0.316 (inactive); in assay [16], 0.969 (inactive). Also, the composite z-score is -0.449 (inactive) in assay [4], -0.247 in assay [10], 0.814 (inactive) in [11] and 0.746 in assay [12].

As for `COCC(=C=CC[C@H](O)c1ccc(CO)o1)CCO`, the z-score was -0.116 in assay [1]; -1.63 (inactive) in [2]; -0.0463 (inactive) in assay [3]; -0.165 (inactive) in assay [5]; 0.256 (inactive) in assay [6]; -0.401 (inactive) in [7]. In addition, the z-score in assay [8] is -0.524 (inactive); in assay [9] it was 0.036; in assay [13], 1.08; in [14] it was -3.75 (inactive); in [15] it was 0.625 (inactive); in assay [16], 0.295 (inactive). For the same compound, the composite z-score in [4] is -2.35 (inactive); in assay [10], 0.536; in [11], -0.224 (inactive); in assay [12], 0.297.

As to `[N-]=[N+]=Nc1ccccc1C[C@]1(C(=O)NCCN2CCOCC2)COC(c2ccc(OCCCO)cc2)=N1`, the z-score in assay [1] was 1.14; in [2], -1.84 (inactive); in assay [3] it was 0.892 (inactive); in assay [5], 0.289 (inactive); in assay [6] it was -0.71 (inactive); in [7] it was 0.947 (inactive). Moreover, the z-score in assay [8] is 0.361 (inactive); in assay [9] it was 1.13; in assay [13] it was -1.06; in [14] it was -6.04 (inactive); in [15], -0.566 (inactive); in assay [16] it was -0.17 (inactive). Besides, the composite z-score in [4] is 0.137 (inactive); in assay [10] it was -0.237; in [11] it was 0.728 (inactive); in assay [12] it was 0.256.

On to `CCCCC=C[C@@H](NC(=O)OCc1ccccc1Cl)c1ccccc1`, for which the z-score is -0.656 in [1]; 1.33 (inactive) in assay [2]; -1.19 (inactive) in [3]; 0.84 (inactive) in [5]; 1.48 (inactive) in assay [6]; -1.32 (inactive) in assay [7]. Further, the z-score in [8] is -0.892 (inactive); in assay [9], -1.2; in assay [13] it was -1.37; in assay [14], 2.14 (inactive); in [15], 0.663 (inactive); in assay [16] it was -0.117 (inactive). The composite z-score is 0.0518 (inactive) in assay [4], 0.0137 in assay [10], -0.549 (inactive) in assay [11] and 0.573 in assay [12].

As to `NC(=O)NCC#Cc1ccc2c(c1)[C@]1(C(=O)N2)[C@H](c2ccccc2OCCO)N2[C@H](c3ccccc3)[C@H](c3ccccc3)OC(=O)[C@H]2[C@@H]1C(=O)NC[C@H](O)c1ccccc1`, the z-score in [1] was 0.999; in [2], -0.589 (inactive); in assay [3], 1.62 (inactive); in [5], 0.601 (inactive); in assay [6], 1.94 (inactive); in [7], 1.22 (inactive). The z-score in [8] was 0.693 (inactive); in assay [9], 0.462; in assay [13] it was -0.521; in [14] it was -3.58 (inactive); in [15], -0.552 (inactive); in assay [16], -0.793 (inactive). Moreover, the composite z-score was -0.253 (inactive) in assay [4], 0.254 in assay [10], 0.427 (inactive) in assay [11] and 0.209 in assay [12].

As for `[N-]=[N+]=NCc1ccccc1[C@@H]1OC(c2ccc(OCCCO)cc2)=N[C@]1(CCS(=O)(=O)c1ccccc1)C(=O)O`, the z-score in assay [1] is -0.274; in assay [2] it was -0.577 (inactive); in [3] it was -0.906 (inactive); in [5], -0.0583 (inactive); in [6], 0.275 (inactive); in [7] it was -0.447 (inactive). Besides, the z-score in assay [8] was 0.0549 (inactive); in assay [9], -1.4; in [13], 0.692; in assay [14], -4.86 (inactive); in assay [15], 0.162 (inactive); in assay [16], 0.23 (inactive). Further, the composite z-score in assay [4] is 0.456 (inactive); in assay [10], 0.0537; in [11] it was 0.573 (inactive); in assay [12] it was 0.964.

On to `CCOC(=O)C[C@H]1[C@H](OC(=O)Cc2ccc3c(c2)OCO3)[C@@H](NC(=O)c2ccc3ccccc3n2)c2cc(OCCCO)ccc2N1C(=O)c1ccc2ccccc2n1`, for which the z-score is 0.482 in assay [1]; -1.22 (inactive) in assay [2]; -0.145 (inactive) in [3]; 0.325 (inactive) in assay [5]; -2.19 (inactive) in [6]; 2.08 (inactive) in [7]. For the same compound, the z-score is 1.57 (inactive) in [8]; -0.172 in [9]; -2.58 in assay [13]; -2.98 (inactive) in assay [14]; -0.663 (inactive) in assay [15]; -0.162 (inactive) in [16]. The composite z-score in assay [4] was -0.574 (inactive); in assay [10], -0.0773; in [11], -0.113 (inactive); in assay [12], 0.66.

For `O=C(Cc1ccccc1)[C@H]1C2C=CCCC(c3ccccc3)=C2CN1Cc1ccccc1` (some centres undefined), the z-score in [1] was 1.37; in [2], -2.98 (inactive); in [3], 0.806 (inactive); in assay [5] it was 1.44 (inactive); in assay [6] it was -0.546 (inactive); in assay [7] it was 1.64 (inactive). The z-score is 1.29 (inactive) in [8]; 1.08 in assay [9]; 0.979 in assay [13]; -2.16 (inactive) in assay [14]; -0.171 (inactive) in [15]; 0.213 (inactive) in [16]. The composite z-score in assay [4] is -0.658 (inactive); in assay [10] it was -0.441; in assay [11], 1.11 (inactive); in [12], -0.0929.
